# How the values were obtained:
# Assay in all cases: DAPPL (digital affinity profiling via proximity ligation, sequencing); 10 mM Tris-HCl pH 7.5, 50 mM NaCl, 1 mM DTT, 4% glycerol, room temperature, 30 min; GST-TFs on glutathione beads, 16-mer random dsDNA library, 0.1% formaldehyde crosslink after washing; high values mean tight binding
# HSF1 = HSF1 (Homo sapiens, UniProt Q00613 1-529); conditions: protein: recombinant; tags: N-terminal GST; chain copies: 3; dsDNA, one strand shown
# How it was run: (§1)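 Pools were built from human transcription factors expressed in yeast as GST fusions, captured on glutathione beads and DNA-barcoded, along with a tag-only sample. Incubation with 200 nmole of a 16-mer random double-stranded DNA library lasted 30 min at room temperature in Tris/NaCl/DTT/glycerol buffer, and was followed by washing, 0.1% formaldehyde crosslinking, proximity ligation, PCR amplification and Illumina NextSeq500 sequencing. Binding signal is the quotient of each hexamer's read frequency for a factor and its frequency for the tag-only sample.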
# ELF3 = biological target: T1, ELF3 (Homo sapiens, UniProt P78545 1-371); conditions: protein: recombinant; tags: N-terminal GST; dsDNA, one strand shown
# T1 sequence: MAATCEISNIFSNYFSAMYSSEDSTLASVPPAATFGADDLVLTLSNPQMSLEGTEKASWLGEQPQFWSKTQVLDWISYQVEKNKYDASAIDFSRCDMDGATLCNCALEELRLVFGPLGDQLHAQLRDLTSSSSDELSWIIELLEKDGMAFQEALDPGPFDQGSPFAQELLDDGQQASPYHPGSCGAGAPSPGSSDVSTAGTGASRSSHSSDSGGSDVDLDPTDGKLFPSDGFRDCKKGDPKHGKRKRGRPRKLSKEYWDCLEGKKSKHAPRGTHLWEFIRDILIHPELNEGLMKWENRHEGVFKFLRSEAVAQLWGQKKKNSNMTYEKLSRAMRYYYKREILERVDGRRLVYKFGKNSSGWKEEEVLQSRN
# How it was run: as §1
# ETV7 = biological target: T2, ETV7 (Homo sapiens, UniProt Q9Y603 1-341); conditions: protein: recombinant; tags: N-terminal GST; dsDNA, one strand shown
# T2 sequence: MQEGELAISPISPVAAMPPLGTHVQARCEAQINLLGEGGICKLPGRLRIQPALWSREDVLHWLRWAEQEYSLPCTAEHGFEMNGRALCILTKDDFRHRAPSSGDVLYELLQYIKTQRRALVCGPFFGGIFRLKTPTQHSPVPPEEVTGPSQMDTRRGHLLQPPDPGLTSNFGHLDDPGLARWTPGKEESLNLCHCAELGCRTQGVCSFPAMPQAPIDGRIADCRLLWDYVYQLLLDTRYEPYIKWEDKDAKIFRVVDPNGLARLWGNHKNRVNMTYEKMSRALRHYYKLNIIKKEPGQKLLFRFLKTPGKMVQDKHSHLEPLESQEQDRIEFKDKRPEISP
# How it was run: as §1
# ETV2 = biological target: T3, ETV2 (Homo sapiens, UniProt O00321 1-342); conditions: protein: recombinant; tags: N-terminal GST; dsDNA, one strand shown
# T3 sequence: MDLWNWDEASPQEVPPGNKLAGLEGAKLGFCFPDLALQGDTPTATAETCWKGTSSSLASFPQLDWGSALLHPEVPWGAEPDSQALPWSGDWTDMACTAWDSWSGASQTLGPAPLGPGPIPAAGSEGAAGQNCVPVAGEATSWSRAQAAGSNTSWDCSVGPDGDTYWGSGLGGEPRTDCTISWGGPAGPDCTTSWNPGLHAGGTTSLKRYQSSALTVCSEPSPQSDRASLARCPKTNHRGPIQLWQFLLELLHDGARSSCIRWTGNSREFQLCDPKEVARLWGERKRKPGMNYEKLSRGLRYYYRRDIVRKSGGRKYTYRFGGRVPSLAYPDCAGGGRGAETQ
# How it was run: as §1
# CRX = CRX (Homo sapiens, UniProt O43186 1-299); conditions: protein: recombinant; tags: N-terminal GST; dsDNA, one strand shown
# Chain of CRX (O43186 whole entry): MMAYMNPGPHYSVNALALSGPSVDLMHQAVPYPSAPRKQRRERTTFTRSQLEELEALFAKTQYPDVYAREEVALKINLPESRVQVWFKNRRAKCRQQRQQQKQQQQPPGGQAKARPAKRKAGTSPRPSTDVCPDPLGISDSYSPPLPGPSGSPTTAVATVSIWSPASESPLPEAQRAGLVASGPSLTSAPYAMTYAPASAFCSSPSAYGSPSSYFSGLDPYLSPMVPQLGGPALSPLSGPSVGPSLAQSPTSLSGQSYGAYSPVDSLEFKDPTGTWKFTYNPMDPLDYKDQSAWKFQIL
# How it was run: as §1
# ERG = biological target: T4, ERG (Homo sapiens, UniProt P11308 1-479); conditions: protein: recombinant; tags: N-terminal GST; dsDNA, one strand shown
# T4 sequence: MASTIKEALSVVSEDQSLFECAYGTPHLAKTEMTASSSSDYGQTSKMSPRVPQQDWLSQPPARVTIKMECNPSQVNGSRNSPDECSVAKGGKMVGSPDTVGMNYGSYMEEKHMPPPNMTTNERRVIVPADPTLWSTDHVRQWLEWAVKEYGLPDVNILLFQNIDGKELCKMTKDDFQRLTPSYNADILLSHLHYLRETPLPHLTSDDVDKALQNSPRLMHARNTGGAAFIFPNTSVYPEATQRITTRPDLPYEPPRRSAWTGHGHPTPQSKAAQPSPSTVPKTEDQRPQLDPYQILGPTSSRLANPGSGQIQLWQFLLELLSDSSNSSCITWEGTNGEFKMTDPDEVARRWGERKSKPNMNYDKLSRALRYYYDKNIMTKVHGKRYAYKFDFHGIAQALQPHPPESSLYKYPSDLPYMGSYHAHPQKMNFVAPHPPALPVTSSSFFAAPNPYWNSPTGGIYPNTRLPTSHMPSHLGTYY
# How it was run: as §1
# SPI1 = SPI1 (Homo sapiens, UniProt P17947 1-270); conditions: protein: recombinant; tags: N-terminal GST; dsDNA, one strand shown
# How it was run: as §1
# SPDEF = biological target: T5, SPDEF (Homo sapiens, UniProt O95238 1-335); conditions: protein: recombinant; tags: N-terminal GST; dsDNA, one strand shown
# T5 sequence: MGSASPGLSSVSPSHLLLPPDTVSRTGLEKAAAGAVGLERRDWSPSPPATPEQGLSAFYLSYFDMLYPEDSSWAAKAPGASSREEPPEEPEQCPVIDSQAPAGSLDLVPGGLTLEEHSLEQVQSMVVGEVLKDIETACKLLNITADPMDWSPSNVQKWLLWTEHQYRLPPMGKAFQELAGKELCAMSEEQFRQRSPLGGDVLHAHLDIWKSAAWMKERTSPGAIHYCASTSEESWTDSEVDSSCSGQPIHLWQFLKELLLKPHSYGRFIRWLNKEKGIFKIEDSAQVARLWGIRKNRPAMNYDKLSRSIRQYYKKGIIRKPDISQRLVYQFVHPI
# How it was run: as §1
# ERF = biological target: T6, ERF (Homo sapiens, UniProt P50548 1-548); conditions: protein: recombinant; tags: N-terminal GST; dsDNA, one strand shown
# T6 sequence: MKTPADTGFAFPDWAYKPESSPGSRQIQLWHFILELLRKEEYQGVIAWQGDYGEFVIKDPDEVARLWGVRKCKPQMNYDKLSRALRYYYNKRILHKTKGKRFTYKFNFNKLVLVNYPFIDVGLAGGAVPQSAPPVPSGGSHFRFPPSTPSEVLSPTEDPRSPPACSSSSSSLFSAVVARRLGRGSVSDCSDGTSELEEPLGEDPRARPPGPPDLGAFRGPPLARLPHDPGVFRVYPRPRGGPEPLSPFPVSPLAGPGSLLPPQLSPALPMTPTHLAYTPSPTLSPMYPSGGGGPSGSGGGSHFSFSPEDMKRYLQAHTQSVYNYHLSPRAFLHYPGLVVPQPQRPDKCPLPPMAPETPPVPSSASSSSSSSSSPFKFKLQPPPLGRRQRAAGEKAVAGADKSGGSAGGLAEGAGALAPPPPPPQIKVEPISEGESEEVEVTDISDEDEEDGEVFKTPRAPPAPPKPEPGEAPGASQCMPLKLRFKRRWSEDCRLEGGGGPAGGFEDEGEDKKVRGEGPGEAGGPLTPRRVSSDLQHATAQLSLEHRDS
# How it was run: as §1
# ETV6 = ETV6 (Homo sapiens, UniProt P41212 1-452); conditions: protein: recombinant; tags: N-terminal GST; dsDNA, one strand shown
# Chain of ETV6 (P41212 whole entry): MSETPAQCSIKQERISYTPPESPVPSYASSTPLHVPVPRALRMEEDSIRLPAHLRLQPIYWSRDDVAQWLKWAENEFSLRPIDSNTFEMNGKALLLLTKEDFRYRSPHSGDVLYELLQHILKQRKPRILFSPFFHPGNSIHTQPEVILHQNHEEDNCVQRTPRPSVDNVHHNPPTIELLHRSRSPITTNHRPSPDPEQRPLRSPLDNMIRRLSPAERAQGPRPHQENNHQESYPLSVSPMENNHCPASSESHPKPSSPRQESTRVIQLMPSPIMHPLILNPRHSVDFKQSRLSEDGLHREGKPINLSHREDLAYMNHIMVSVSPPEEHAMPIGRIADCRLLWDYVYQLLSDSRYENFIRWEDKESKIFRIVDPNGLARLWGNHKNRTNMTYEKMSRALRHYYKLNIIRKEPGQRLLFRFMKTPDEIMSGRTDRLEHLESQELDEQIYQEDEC
# How it was run: as §1
# Chain of HSF1 (Q00613 whole entry, the tested form may be a part): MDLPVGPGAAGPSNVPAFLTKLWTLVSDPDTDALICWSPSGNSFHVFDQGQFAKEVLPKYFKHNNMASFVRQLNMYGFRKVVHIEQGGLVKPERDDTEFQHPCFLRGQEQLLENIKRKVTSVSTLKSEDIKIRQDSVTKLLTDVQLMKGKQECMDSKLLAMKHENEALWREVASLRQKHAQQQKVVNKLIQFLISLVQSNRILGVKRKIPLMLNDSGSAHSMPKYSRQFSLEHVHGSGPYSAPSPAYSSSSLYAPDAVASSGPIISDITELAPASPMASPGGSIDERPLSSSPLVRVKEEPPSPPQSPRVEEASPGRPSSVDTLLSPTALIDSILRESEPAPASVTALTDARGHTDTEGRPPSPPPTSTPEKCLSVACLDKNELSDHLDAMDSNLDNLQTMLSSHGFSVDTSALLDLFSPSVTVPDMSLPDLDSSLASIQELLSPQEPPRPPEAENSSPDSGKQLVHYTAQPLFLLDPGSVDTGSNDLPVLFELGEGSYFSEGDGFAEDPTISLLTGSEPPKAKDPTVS
sequence,measurement,setting,value
AGCATA,binding signal,HSF1,"1.04 fold enrichment (6-mer frequency, TF over GST control)"
same,binding signal,ELF3,"1.01 fold enrichment (6-mer frequency, TF over GST control)"
same,binding signal,ETV7,"1.01 fold enrichment (6-mer frequency, TF over GST control)"
ACCAGA,binding signal,HSF1,"1.55 fold enrichment (6-mer frequency, TF over GST control)"
same,binding signal,ETV2,"1.01 fold enrichment (6-mer frequency, TF over GST control)"
same,binding signal,CRX,"1.06 fold enrichment (6-mer frequency, TF over GST control)"
GTCTGG,binding signal,HSF1,"1.06 fold enrichment (6-mer frequency, TF over GST control)"
same,binding signal,ETV2,"1.02 fold enrichment (6-mer frequency, TF over GST control)"
TTCAGA,binding signal,ERG,"1.02 fold enrichment (6-mer frequency, TF over GST control)"
same,binding signal,SPI1,"1.04 fold enrichment (6-mer frequency, TF over GST control)"
same,binding signal,HSF1,"1.09 fold enrichment (6-mer frequency, TF over GST control)"
same,binding signal,ETV2,"1.08 fold enrichment (6-mer frequency, TF over GST control)"
same,binding signal,CRX,"1.03 fold enrichment (6-mer frequency, TF over GST control)"
same,binding signal,SPDEF,"1.01 fold enrichment (6-mer frequency, TF over GST control)"
TTAGAC,binding signal,HSF1,"1.1 fold enrichment (6-mer frequency, TF over GST control)"
same,binding signal,CRX,"1.44 fold enrichment (6-mer frequency, TF over GST control)"
CAGATC,binding signal,HSF1,"1.09 fold enrichment (6-mer frequency, TF over GST control)"
same,binding signal,ETV2,"1.02 fold enrichment (6-mer frequency, TF over GST control)"
same,binding signal,CRX,"1.13 fold enrichment (6-mer frequency, TF over GST control)"
same,binding signal,SPDEF,"1.07 fold enrichment (6-mer frequency, TF over GST control)"
TTTAGA,binding signal,SPI1,"1.05 fold enrichment (6-mer frequency, TF over GST control)"
same,binding signal,HSF1,"1.37 fold enrichment (6-mer frequency, TF over GST control)"
same,binding signal,ETV2,"1.12 fold enrichment (6-mer frequency, TF over GST control)"
same,binding signal,CRX,"1.59 fold enrichment (6-mer frequency, TF over GST control)"
same,binding signal,ERF,"1.08 fold enrichment (6-mer frequency, TF over GST control)"
same,binding signal,ETV7,"1.05 fold enrichment (6-mer frequency, TF over GST control)"
same,binding signal,ETV6,"1.04 fold enrichment (6-mer frequency, TF over GST control)"
TAAGAC,binding signal,HSF1,"1.22 fold enrichment (6-mer frequency, TF over GST control)"
same,binding signal,CRX,"1.72 fold enrichment (6-mer frequency, TF over GST control)"
CCAGAT,binding signal,HSF1,"1.61 fold enrichment (6-mer frequency, TF over GST control)"
same,binding signal,CRX,"1.34 fold enrichment (6-mer frequency, TF over GST control)"
